Assay results reported in the supplement of paper PMC8728848.
About 410 targets per protein were measured; listed, in parts, are those with the strongest signals and a random draw of the rest.

Legend:
Experiment in all cases: glycan array binding signal (z-score within array); higher = stronger binding
Settings in all cases: glycan notation: IUPAC condensed, linker removed
Gal(b1-6)Gal = biological target: Gal(b1-6)Gal
Procedure, shortened: (§1)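 The binding signal is a Z-score computed within each array and averaged over linkers. Arrays of the same protein sequence at different concentrations or buffers were also averaged together. Data originate from 3228 arrays in the Consortium for Functional Glycomics database, kept only where the protein sequence was available.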

Gal6S(b1-4)Glc6S = biological target: Gal6S(b1-4)Glc6S
Procedure, shortened: as §1

GalNAc(b1-3)GalNAc = biological target: GalNAc(b1-3)GalNAc
Procedure, shortened: as §1

GalNAc(b1-4)GlcNAc = biological target: GalNAc(b1-4)GlcNAc
Procedure, shortened: as §1

GalNAc(b1-6)GalNAc = biological target: GalNAc(b1-6)GalNAc
Procedure, shortened: as §1

GalNAc3S(b1-4)GlcNAc = biological target: GalNAc3S(b1-4)GlcNAc
Procedure, shortened: as §1

Glc(b1-6)Glc = biological target: Glc(b1-6)Glc
Procedure, shortened: as §1

GlcA(b1-3)GlcNAc = biological target: GlcA(b1-3)GlcNAc
Procedure, shortened: as §1

GlcNAc(b1-3)Gal = biological target: GlcNAc(b1-3)Gal
Procedure, shortened: as §1

GlcNAc(b1-3)Gal(b1-4)Glc = biological target: GlcNAc(b1-3)Gal(b1-4)Glc
Procedure, shortened: as §1

[1] = biological target: GlcNAc(b1-3)Gal(b1-4)GlcNAc(b1-3)Gal(b1-4)GlcNAc(b1-2)Man(a1-3)[GlcNAc(b1-3)Gal(b1-4)GlcNAc(b1-3)Gal(b1-4)GlcNAc(b1-2)Man(a1-6)]Man(b1-4)GlcNAc(b1-4)GlcNAc
Procedure, shortened: as §1

[2] = biological target: GlcNAc(b1-3)[GlcNAc(b1-4)][GlcNAc(b1-6)]GlcNAc
Procedure, shortened: as §1

[3] = biological target: Man(a1-2)Man(a1-6)[Man(a1-3)]Man(a1-6)[Man(a1-2)Man(a1-2)Man(a1-3)]Man
Procedure, shortened: as §1

[4] = biological target: Man(a1-2)Man(a1-6)[Man(a1-3)]Man(a1-6)[Man(a1-2)Man(a1-2)Man(a1-3)]Man(b1-4)GlcNAc(b1-4)GlcNAc
Procedure, shortened: as §1

Neu5Ac(a2-3)Gal = biological target: Neu5Ac(a2-3)Gal
Procedure, shortened: as §1

[5] = biological target: Neu5Ac(a2-3)Gal(b1-3)GalNAc(b1-3)Gal(a1-4)Gal(b1-4)Glc
Procedure, shortened: as §1

[6] = biological target: Neu5Ac(a2-3)Gal(b1-3)GlcNAc(b1-2)Man(a1-3)[GlcNAc(b1-4)][Neu5Ac(a2-3)Gal(b1-3)GlcNAc(b1-2)Man(a1-6)]Man(b1-4)GlcNAc(b1-4)GlcNAc
Procedure, shortened: as §1

[7] = biological target: Neu5Ac(a2-3)Gal(b1-4)GlcNAc(b1-2)Man(a1-3)[Neu5Ac(a2-3)Gal(b1-4)GlcNAc(b1-2)Man(a1-6)]Man(b1-4)GlcNAc(b1-4)GlcNAc
Procedure, shortened: as §1

[8] = biological target: Neu5Ac(a2-3)Gal(b1-4)GlcNAc(b1-2)Man(a1-3)[Neu5Ac(a2-3)Gal(b1-4)GlcNAc(b1-2)Man(a1-6)]Man(b1-4)GlcNAc(b1-4)[Fuc(a1-6)]GlcNAc
Procedure, shortened: as §1

[9] = biological target: Neu5Ac(a2-3)Gal(b1-4)GlcNAc(b1-3)Gal(b1-4)GlcNAc(b1-3)[Neu5Ac(a2-3)Gal(b1-4)GlcNAc(b1-3)Gal(b1-4)GlcNAc(b1-6)]GalNAc
Procedure, shortened: as §1

[10] = biological target: Neu5Ac(a2-3)Gal(b1-4)GlcNAc(b1-3)Gal(b1-4)GlcNAc(b1-6)[Gal(b1-3)]GalNAc
Procedure, shortened: as §1

[11] = biological target: Neu5Ac(a2-3)Gal(b1-4)[Fuc(a1-3)]GlcNAc(b1-6)[Gal(b1-3)]GalNAc
Procedure, shortened: as §1

[12] = biological target: Neu5Ac(a2-3)Gal6S(b1-4)GlcNAc
Procedure, shortened: as §1

[13] = biological target: Neu5Ac(a2-3)[GalNAc(b1-4)]Gal(b1-4)GlcNAc
Procedure, shortened: as §1

[14] = biological target: Neu5Ac(a2-6)Gal(b1-4)GlcNAc(b1-2)Man(a1-3)[GlcNAc(b1-2)Man(a1-6)]Man(b1-4)GlcNAc(b1-4)GlcNAc
Procedure, shortened: as §1

[15] = biological target: Neu5Ac(a2-6)Gal(b1-4)GlcNAc(b1-3)Gal(b1-4)GlcNAc(b1-3)Gal(b1-4)GlcNAc
Procedure, shortened: as §1

[16] = biological target: Neu5Ac(a2-6)Gal(b1-4)GlcNAc(b1-3)Gal(b1-4)GlcNAc(b1-3)[Neu5Ac(a2-6)Gal(b1-4)GlcNAc(b1-3)Gal(b1-4)GlcNAc(b1-6)]GalNAc
Procedure, shortened: as §1

[17] = biological target: Neu5Ac(a2-6)Gal(b1-4)GlcNAc6S
Procedure, shortened: as §1

[18] = biological target: Neu5Ac(a2-6)GalNAc(b1-4)GlcNAc
Procedure, shortened: as §1

[19] = biological target: Neu5Ac(a2-6)GalNAc(b1-4)GlcNAc6S
Procedure, shortened: as §1

[20] = biological target: Neu5Ac(a2-8)Neu5Gc(a2-3)Gal(b1-4)GlcNAc
Procedure, shortened: as §1

B1: Clec12b (Mus musculus), Q149M0 (protein)
chain: MSDEVTYATLMLQDSARVRGNQDGNNLRKEGHPAQSSLWRGAALSLMTLCLVLVTGLVTLATMFLQVSNDINSDSEKLSQLQKSIHPQQDNLSESLNSSRKSLTEESLQSQISALLERQEQMATKLCKEFLIHASDHKCNPCPKTWQWYGNSCYYFSINEEKSWSDSRKDCIDKNATLVKIDSTEERDLLQSQLSLTFSFFWLGLSWNSSGRNWLWEDGSFPPPTLFSDKELASFNGSRDCAYFERGNIYASRCSAEIPWICEKTASLVKTEDLD
glycan array binding signal (z-score) (Gal(b1-6)Gal): -0.5
glycan array binding signal (z-score) (Gal6S(b1-4)Glc6S): 1.24
glycan array binding signal (z-score) (GalNAc(b1-3)GalNAc): -0.125
glycan array binding signal (z-score) (GalNAc(b1-4)GlcNAc): 0.301
glycan array binding signal (z-score) (GalNAc(b1-6)GalNAc): 1.14
glycan array binding signal (z-score) (GalNAc3S(b1-4)GlcNAc): -0.691
glycan array binding signal (z-score) (Glc(b1-6)Glc): -0.441
glycan array binding signal (z-score) (GlcA(b1-3)GlcNAc): -0.05
glycan array binding signal (z-score) (GlcNAc(b1-3)Gal): -0.39
glycan array binding signal (z-score) (GlcNAc(b1-3)Gal(b1-4)Glc): 2.54
glycan array binding signal (z-score) [1]: -0.27
glycan array binding signal (z-score) [2]: -0.245
glycan array binding signal (z-score) [3]: -0.526
glycan array binding signal (z-score) [4]: -0.428
glycan array binding signal (z-score) (Neu5Ac(a2-3)Gal): -0.719
glycan array binding signal (z-score) [5]: -0.593
glycan array binding signal (z-score) [6]: -0.101
glycan array binding signal (z-score) [7]: -0.716
glycan array binding signal (z-score) [8]: 11.9
glycan array binding signal (z-score) [9]: -0.513
glycan array binding signal (z-score) [10]: -0.721
glycan array binding signal (z-score) [11]: 2.54
glycan array binding signal (z-score) [12]: -0.451
glycan array binding signal (z-score) [13]: -0.538
glycan array binding signal (z-score) [14]: -0.701
glycan array binding signal (z-score) [15]: -0.719
glycan array binding signal (z-score) [16]: -0.419
glycan array binding signal (z-score) [17]: 0.459
glycan array binding signal (z-score) [18]: -0.692
glycan array binding signal (z-score) [19]: -0.524
glycan array binding signal (z-score) [20]: -0.719
